Assay outcomes deposited in PubChem BioAssay by National Center for Advancing Translational Sciences (NCATS).
Hits are enriched below; roughly 8.1% of the tested compounds scored in any of these assays.
KB-3-1 tox: KB-3-1 parental cell cytotoxicity. KB-3-1 viability, CellTiter-Glo ATP luminescence, 72 h. Potency, µM (doses to about 46.1 µM), actives largely listed as cytotoxic. 400,000 tested, 1.4% active. AID 1347075; note: % is set by controls: 0 for no effect and ±100 for the full control effect; nearly all actives have a fitted effect of over 60% in size
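Viability of parental KB-3-1 cells, measured by CellTiter-Glo luminescence, followed a 72 h incubation at 37 °C with pinned compounds in phenol-red-free DMEM containing 10% FBS.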
ELG1 repair inh: ELG1-dependent DNA repair inhibition. HEK293T ELG1-luciferase reporter, luminescence, 16 h; DNA damage induced by 5-fluorouridine. 330,000 tested, 2.3% active. AID 504467. Potency, µM (highest dose often 46.1 µM), for the others: at the top dose activity change, negative = inhibition, usual class: inhibitors; note: % is set by controls: 0 for no effect and ±100 for the full control effect; nearly all actives have a fitted effect of over 55% in size
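Reporter activity after DNA damage by 5-fluorouridine is monitored. Compound-treated cells incubate 16 hr at 37 °C, then ONE-Glo is added for 30 min before luminescence reading.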
SW480 rerep: induces DNA re-replication in SW480 colon adenocarcinoma cells | SW480 DNA re-replication, Hoechst DNA content imaging, 48 h | Potency, µM (titrated, usually from 46.1 µM), for inactives: at the top dose re-replication activation, usual class: activators | 340,000 tested, 1.8% active | AID 624297; note: % of control where 0% means no effect; nearly all actives have a fitted effect of over 55% in size
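Image-based DNA-content assay: after two days of treatment, nuclei were labelled with the DNA dye Hoechst and imaged, and hits were compounds raising the count of nuclei showing high fluorescence intensity.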
KB-V1 MDR tox: kills drug-selected multidrug resistant KB-V1 cells | KB-V1 MDR cells viability, CellTiter-Glo, 72 h | Potency, µM (titrated, usually from 46.1 µM), actives largely listed as cytotoxic | 400,000 tested, 3.4% active; note: % is set by controls: 0 for no effect and ±100 for the full control effect; nearly all actives have a fitted effect of over 60% in size
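KB-V1 MDR subline cells in DMEM (phenol-red free, 10% FBS) exposed to compounds in qHTS concentration series for 72 h at 37 degrees C. Viability read by CellTiter-Glo luminescence; concentration-effect curves fitted after normalization and correction.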
MCF10A rereplic: induces DNA re-replication in MCF 10a normal breast cells. MCF 10A DNA re-replication, Hoechst nuclear intensity, 48 h. Potency, µM (highest dose often 46.1 µM), for inactives: top-dose activity, positive = re-replication, most hits filed as activators. 350,000 tested, 2.9% active. AID 624296; note: % of control where 0% means no effect; nearly all actives have a fitted effect of over 50% in size
Starred values were filed as active, the others as inactive; i = inactive; u = inconclusive; x = no result shown; ! = not active in a repeat; [ ] = dose if it differs, or a comment. Calls come from the whole dose curve; as a rule, active = well fitted curve in the direction sought with a large enough effect; inconclusive = small, poorly fitted or top-dose-only effect, or another doubt; inactive = no such curve, though single readings can be large; an effect the other way counts as inactive or inconclusive. Potency is the fitted concentration of half-maximal effect.

SMILES	KB-3-1 tox	ELG1 repair inh	SW480 rerep	KB-V1 MDR tox	MCF10A rereplic
CCCNC(=O)c1c(N)n(Cc2ccco2)c2nc3ccccc3nc12	i	23µM*	u	i	2.1µM*
Cc1ccccc1-n1c(O)c(/C=C2/C(c3ccccc3)=Nc3ccccc32)c(=O)[nH]c1=O	2.1µM*	u	x	1.5µM*	5.2µM*
CCC(=O)[C@@H](C)[C@@H](O)[C@H](C)C[C@@H](C)C1OC(=O)C[C@@]2(O)CC=C(C)C(O2)C(C)=CCCC[C@H](O[C@H]2C[C@@H](OC(N)=O)[C@H](O)[C@@H](C)O2)C=C[C@H](C)C[C@H]1C (some centres not stated)	0.65µM*	x	x	u	x
COc1ccc(Cn2c(N)c(C(=O)NCc3ccco3)c3nc4ccccc4nc32)cc1OC	u	u	0.52µM*	21µM*	u
COCCO[C@H]1CC[C@@]2(C)C(=CCC3C2CC[C@@]2(C)C3CC[C@]2(C)O)C1 (some centres not stated)	i	18µM*	u	u	u
Nc1c(C(=O)OCC2CCCO2)c2nc3ccccc3nc2n1Cc1cccs1 (configuration not stated)	u	u	9%	i	u
C=CCNC(=O)c1c(N)n(Cc2ccco2)c2nc3ccccc3nc12	i	u	12%	i	20%
CN(C)[C@@H](Cc1ccccc1)c1ccccc1	x	x	1%	x	10%
O=c1ccc2cc(O[C@@H]3O[C@@H](CO)[C@H](O)[C@@H](O)[C@@H]3O)c(O)cc2o1	i	-1%	u	i	18µM*
COc1ccccc1NC(=O)COC(=O)c1cn(C)c2ccccc12	i	-27%	-5%	9.2µM*	9%
COc1cc(OC)cc(-c2sc3ccc(OC)cc3c2-c2ccc(OCCN3CCOCC3)cc2)c1	i	6.5µM*	u	i	u
CCCCn1c(O)c(C(C)=NCc2ccc(F)cc2)c(=O)[nH]c1=O	i	u	-2%	i	0%
OCC(O)[C@H]1O[C@@H]2O[C@H](C(Cl)(Cl)Cl)O[C@@H]2[C@H]1O (some centres not stated)	x	x	0%	x	-5%
Cc1cccc(-n2c(O)c(/C=C/C=Nc3ccccc3)c(=O)[nH]c2=O)c1	i	2%	u	i	13%
COc1cc2c(cc1O)CC1c3c(cc(O)c(OC)c3-2)CCN1C (configuration not stated)	i	u	-6%	i	2%
COC(=O)C1=C(C)NC(C)=C(C(=O)OC)C1c1ccccc1[N+](=O)[O-]	i	10µM*	u	8.2µM*!	u
CC(=O)[C@H]1CC[C@H]2[C@@H]3CC[C@H]4C[C@](C)(O)CC[C@]4(C)[C@H]3CC[C@]12C	x	x	0%	x	-2%
CCCCCn1c(=O)c(C(=O)Nc2ccccc2N)c(O)c2ccccc21	i	-14%	-8%	i	17%
Cn1cc(C(=O)c2ccccc2)c2ccccc21	i	u	1%	i	16%
CCC(NC(=O)OC(C)(C)C)C(=O)Oc1cc(C)cc2oc(=O)c3c(c12)CCC3 (configuration not stated)	i	-16%	1%	15µM*	24%
O=C(O)c1ccccc1NS(=O)(=O)c1cccc(N=Nc2c(O)[nH]c(=S)[nH]c2=O)c1	i	-7%	-26%	i	-14%
COC(=O)C[C@](O)(CCCC(C)(C)O)C(=O)O[C@@H]1C(OC)=C[C@]23CCCN2CCc2cc4c(cc2[C@H]13)OCO4	x	x	26%	x	u
Cc1cccc(OCC(=O)N2CCN(Cc3ccncc3)CC2)c1	i	0%	-6%	i	4%
O=NN(CCCl)C(=O)NCCCl	i	u	-5%	i	-6%
CCNC(=O)C1OC(n2cnc3c(N)ncnc32)C(O)C1O (configuration not stated)	i	x	0%	i	-3%
SMILES	KB-3-1 tox	ELG1 repair inh	SW480 rerep	KB-V1 MDR tox	MCF10A rereplic
CC(C)c1oc(=O)cc2c1[C@@H](O)[C@H]1OC(=O)[C@@]3(C)C[C@@H](O)[C@@H](O)[C@@]2(C)C13 (some centres not stated)	8.2µM*	u	u	i	5.2µM*
c1ccc(Nc2ccc3ccccc3c2)cc1	i	x	-5%	i	5%
O=C(CCN1CC2CCC(CC2)C1)c1cccs1	i	x	u	i	10µM*
N#C/C(=C(/O)c1ccc(S(=O)(=O)N(CCCl)CCCl)cc1)c1nc2ccccc2[nH]1	i	3%	u	i	10µM*
CC(N)C(=O)NC1C2C(=C(O)CC(O)C2O)C(=O)OC1(C)C(Cl)Cl (configuration not stated)	2.1µM*	x	u	18µM*	u
Oc1ccccc1-c1ccccc1	x	x	15%	x	0%
O=C1NC(=O)N(Cc2ccco2)C(=O)/C1=C/C=C/c1ccco1	u	u	u	u	18µM*
CC1(C)CC2CC(C)(CN2S(=O)(=O)c2cccc(C(=O)OCC(=O)NC(N)=O)c2)C1 (configuration not stated)	i	u	u	i	-6%
C=C1CC2C(CC[C@]3(C)C(=O)CCC23)[C@]2(C)C=CC(=O)C=C12 (some centres not stated)	x	x	12%	x	21%
O=C(COc1cccc(Cl)c1)N1CCN(CCc2ccncc2)CC1	i	x	x	i	x
COc1ccc2[nH]c3c(c2c1)CCN1C(=O)C(CC(=O)NCc2cccc(C(F)(F)F)c2)C[C@H](C(=O)N2CCCCC2)[C@@]31C (some centres not stated)	i	u	u	i	u
O=Cc1cn(Cc2c(F)cccc2Cl)nc1-c1ccccc1	i	x	-11%	i	16%
CC1CCN(C(CC(=O)c2ccccc2)C(=O)c2ccccc2)CC1 (configuration not stated)	i	x	6.5µM*	i	3.7µM*
CC[C@H](C)[C@@H](C(=O)N1CCCC1c1nccs1)N(C)C(=O)[C@H](CC(C)C)N(C)C(=O)[C@H](Cc1ccc(OC)cc1)N(C)C(=O)/C=C(\C)OC (some centres not stated)	i	u	21µM*	i	u
C=CCc1cc(OC)c2c(c1)OCO2	i	16%	-10%	i	0%
CN(C)c1ccc(C=C(C#N)C#N)cc1	i	12%	0%	i	-6%
Cn1c(=O)n(C)c2cc(CNCCc3ccc(F)cc3)ccc21	i	x	x	i	x
CCOC(=O)[C@]12Cc3cc4ccccc4cc3[C@H]1N(Cc1ccccc1)C(=O)c1cc(OC)ccc12	5.8µM*	x	x	16µM*	x
Cc1cc(OC(=O)CCNC(=O)OC(C)(C)C)c2c3c(c(=O)oc2c1)CCC3	i	u	-12%	i	21%
O=C(Nc1ccc2nc(-c3cccs3)c(-c3cccs3)nc2c1)NC1CC1	i	u	u	u	18µM*
COc1ccc(S(=O)(=O)Nc2ccccc2OC)cc1N=Nc1c(O)[nH]c(=S)[nH]c1=O	i	-12%	9%	i	21µM*
Cc1cc(Cl)ccc1OCCCC(=O)NCc1cccs1	i	-29%	u	26µM*	u
O=C1Nc2ccccc2/C1=C/c1cnc[nH]1	i	26%	u	u	u
